High-throughput results from PubChem.
TRHR ag: qHTS for Small Molecule Agonists and Allosteric Enhancers of Human TRH Receptor: Primary Screen for Agonists; TRHR cells, calcium flux fluo-8, FDSS agonist mode; Thyrotropin-releasing hormone receptor (Homo sapiens), P34981; activation, % at 2 µM; actives 0.18% (n = 360,000)
Target sequence (P34981 whole entry, looked up): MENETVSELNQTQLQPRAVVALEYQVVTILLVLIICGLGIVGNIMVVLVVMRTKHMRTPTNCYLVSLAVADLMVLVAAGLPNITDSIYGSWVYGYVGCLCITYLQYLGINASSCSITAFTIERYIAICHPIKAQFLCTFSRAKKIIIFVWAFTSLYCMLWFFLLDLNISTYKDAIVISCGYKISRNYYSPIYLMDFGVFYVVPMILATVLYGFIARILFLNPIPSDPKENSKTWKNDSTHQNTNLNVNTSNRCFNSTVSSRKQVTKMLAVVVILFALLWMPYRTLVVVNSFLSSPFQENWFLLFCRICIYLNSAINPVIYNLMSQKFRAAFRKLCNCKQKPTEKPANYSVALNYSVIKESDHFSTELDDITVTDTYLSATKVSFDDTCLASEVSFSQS
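Agonist-mode FDSS calcium read (Ex 480/Em 530, 1 s cycles) in 1536-well TRHR cells with fluo-8 dye, after 10-cycle baseline and 23 nL compound addition; TRH at EC20 (10 nM final) added afterwards for the enhancer phase.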
D1 ag: Allosteric Agonists of the Human D1 Dopamine Receptor: qHTS; D(1A) dopamine receptor (Homo sapiens), P21728; HEK293 T-REx D1 cells, calcium flux, agonist mode; activation, % at 2 µM; actives 1% (n = 360,000)
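Agonism was scored from calcium flux recorded over 180 s (1 read/s) after pintool compound addition, following a 10-cycle baseline. Cells were inducible force-coupled HEK293 TREx D1, plated overnight at 30 C and loaded with no-wash calcium dye.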
D1 antag: Antagonist of Human D 1 Dopamine Receptor: qHTS; D(1A) dopamine receptor (Homo sapiens), P21728; HEK293 TREx D1 cells, calcium flux, dopamine EC80; stronger effect = lower value; activity change, negative = inhibition, % at 10 µM; actives 3.2% (n = 360,000); in the data active means activity change below about -30%
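HEK293 T-REx cells expressing inducible, force-coupled D1 receptor; no-wash Ca dye, 30–90 min RT. Cmpd → 180 s read at 1 Hz → EC80 DA → 180 s read.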
D1 potentiator: Potentiators of Human D1 Dopamine Receptor: qHTS. AID 504651, 2011. D(1A) dopamine receptor (Homo sapiens), P21728. actives 0.036% (n = 360,000). HEK293 TREx D1 cells, calcium flux, dopamine EC20 potentiation. potentiation, % at 10 µM; in the data active means potentiation above about 30%
TRHR enhancer: qHTS for Small Molecule Agonists and Allosteric Enhancers of Human TRH Receptor: Primary Screen for Enhancers; actives 0.66% (n = 360,000); AID 493056, 2011; enhancement, % at 2 µM; TRHR cells, fluo-8 calcium fluorescence, EC20 TRH enhancement; in the data active means enhancement above about 30%
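Enhancer read-out: after compound pinning and an initial kinetic agonist-mode read, an EC20 of TRH (10 nM final) was injected and fluo-8 calcium signal (Ex 480/Em 530) followed at 1 s/cycle for 100 cycles in TRHR-expressing cells.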
Of the large screens only hits and unclear results are named; the others gave an inactive call; ! = repeats disagree. A selection: hits, their analogues and other compounds. The true share with any hit is near 4.6%. Unless noted, no stated cut-off is given here; in the data, active means activation above about 30%; inactive means the rest.

CCOC(=O)c1ccc(NC(=O)COCc2cc(-c3ccc4c(c3)OCO4)on2)cc1	none
CCCS(=O)(=O)N1CCN(S(=O)(=O)c2ccccc2[N+](=O)[O-])CC1	none
Cc1ccc2nc(N(CCCN(C)C)C(=O)c3ccc4c(c3)CCCC4)sc2c1	none
COc1ccc(CNC(=O)C2CCCN(C(=O)c3cnn(-c4ccc(F)cc4)c3-n3cccc3)C2)cc1 (configuration not stated)	none
CCn1nc(C)cc1C(=O)n1nc(C)c(Sc2ncccn2)c1C	none
O=C(CCNC(=O)c1ccc(Br)cc1)NCC1COc2ccccc2O1 (configuration not stated)	D1 antag -40.6
CCOC(=O)C1CCN(C(=O)c2ccc(OCC(=O)Nc3ccc(OCC)cc3)c(OC)c2)CC1	none
CC(NC(=O)Nc1ccccc1C(F)(F)F)c1c(-n2cccc2)sc2c1CCCC2 (configuration not stated)	none
COc1cccc(/C=N\NC(=O)c2cc(OCC(F)(F)F)ccc2OCC(F)(F)F)c1	D1 ag 32.5
O=C(CSc1c2c(nc3cc(Cl)ccc13)CCCC2)N1CCN(c2ccccc2F)CC1	none
CC(=O)N1CCC(N(C(=O)Nc2ccc(C)c(F)c2)C(C)C)CC1	D1 antag -48
Cc1c([S+](=O)([O-])N2CCN([S+](=O)([O-])c3c(F)cccc3F)CC2)sc2ccc(Cl)cc12	D1 antag -31.2
COc1ccc(OC)c(NC(=O)c2cc3c(=O)n4cccc(C)c4nc3n2C)c1	none
O=C(Nc1ccc(N2CCCCC2)c(Cl)c1)c1ccc(N2CCOCC2)c([N+](=O)[O-])c1	D1 antag -48.1
COCc1ccc(C(=O)N2CCCC(Nc3ccc(C(C)C)cc3)C2)o1 (configuration not stated)	none
N#CCCn1nc(-c2ccccc2)cc1Nc1ccccc1NC(=O)C(F)(F)F	none
CC12CCC(=O)N1C(C(=O)N1CCN(c3ccccc3)CC1)CS2 (configuration not stated)	none
CS(=O)(=O)Nc1ccccc1C(=O)NCCSc1ccc(Cl)cc1	D1 antag -32
N#Cc1cccc(CN2CCC(=O)N([C@H](CO)Cc3ccccc3)CC2)c1	D1 antag -44.6
CCOc1ccc(-c2noc(CCCC(=O)NC3CCCC3)n2)cc1OC	D1 antag -85 (no result: D1 potentiator)
CCN1CC2=C(OC(N)=C(C#N)C2c2ccccc2)/C(=C\c2ccccc2)C1 (configuration not stated)	D1 antag -73
S=C(NCCCc1ccccc1)NC1CCCCC1	D1 ag 32
COC(=O)c1cc2c(=O)c3ccccc3oc2nc1C	none
COc1ccc(N(CC(=O)NC(C)(C)C)C(=O)CCC(=O)Nc2nccs2)c(OC)c1	D1 antag -31
Cc1cccc(CS(=O)(=O)c2ncc(Cl)c(C(=O)NCc3ccccc3)n2)c1	D1 antag -32.5
COc1ccccc1CNC(=O)c1ccc2c(c1)N(Cc1cc(C)ccc1C)C(=O)c1ccccc1S2	D1 antag -38
CCOC(=O)c1cccc(NC(=O)c2cc3ccccc3o2)c1	D1 antag -42
S=C(NCCc1cccc(Cl)c1)NC1CCCCC1	D1 antag -38
CN(C)c1ccc(CNC(=O)C(Cc2ccccc2)NS(=O)(=O)c2ccc3c(c2)oc(=O)n3C)cc1 (configuration not stated)	none
Cc1ccc(S(=O)(=O)N/N=C/c2ccc(OC3CSC3)cc2)cc1	D1 ag 61
COc1cc(C(=O)Nc2ccc3c(c2)C(=O)c2ccccc2C3=O)cc(OC)c1OC	D1 antag -50
COc1cccc2sc(Nc3nnc(-c4cccs4)o3)nc12	D1 antag -46
CCN1CCN(C(C(=O)NC2CCCC2)c2ccc(Cl)cc2)CC1 (configuration not stated)	D1 antag -38
O=c1oc2cc(O)ccc2cc1-c1nnc(Nc2ccccc2F)s1	TRHR ag 187, D1 ag 405, TRHR enhancer 39
O=C(NC1CCCC1)c1ccc(CSc2nc3ccncc3n2Cc2cccc(F)c2)cc1	none
CCOc1ccc(-c2cc3c(=O)n(Cc4nc(-c5ccc(OC(C)C)cc5)oc4C)ccn3n2)cc1Cl	D1 antag -36.1
Cc1sc2nc(C)n(/N=C/c3ccccc3O)c(=O)c2c1C	none
CC(=O)Nc1ccc2[nH]c3ccccc3c2c1	none
CN(CC(=O)Nc1ccc(Cl)cc1)C(=O)c1ccc(N2CCCC2=O)cc1	D1 antag -39
COc1ccc(-n2c(=O)c3ccc(C(=O)NCc4ccc(C)cc4)cc3n(Cc3ccc(Cl)cc3)c2=O)cc1	none
CCc1cccc(NC(=O)Cn2c(=O)n(CC3CCC(C(=O)NC)CC3)c(=O)c3sccc32)c1 (configuration not stated)	none
CCOC(=O)c1ccc(NC(=O)Nc2ccc(F)cc2)cc1	none
O=C(N/N=C/c1cccc([N+](=O)[O-])c1)C(=O)N1CCCCCC1	none
CC(=O)c1cccc(NC(=S)N2CCc3ccccc32)c1	D1 antag -31.7
C=CCc1cc(Cl)ccc1OCCNCCOC	none
O=C(Nc1ccc(F)cc1)c1nc(S(=O)(=O)Cc2ccccc2)ncc1Cl	D1 antag -51
Cc1nc2ccccc2n1CC(O)COc1ccc(Br)cc1 (configuration not stated)	none
COc1ccc(/C=C/C(=O)N2CCCc3ccccc32)cc1	D1 antag -31.6
Cc1csc2nc(COc3ccc(NC(=O)COc4ccccc4F)cc3)cc(=O)n12	none
COc1cccc(N(C(=O)Cn2nnc3ccccc32)C(C(=O)NCc2ccco2)c2cccnc2)c1 (configuration not stated)	none
O=C(/C=C/c1cccs1)N1CCN(c2ccccc2)CC1	none
CCOC(=O)c1c(CSc2ccccc2)oc2cc(Br)c(O)c(CN(C)C)c12	none
CCCN1C(=O)/C(=C/c2c(NCCCOCC)nc3c(C)cccn3c2=O)SC1=S	none
CCCOC(=O)C1[C@H]2C(=O)N(Cc3ccco3)C[C@]23C=C[C@H]1O3 (some centres not stated)	D1 antag -61
CCc1ccc(CNc2ccc3c(c2)ncn3C)cc1	TRHR enhancer 31
O=[N+]([O-])c1ccc(N2CCN(CCOc3nonc3-c3ccccc3)CC2)c(Cl)c1	none
CCOC(=O)CN1C(=O)N(c2ccc(C)c(C)c2)S(=O)(=O)c2ccccc21	none
CC(C)(C)c1ccc(C(=O)NCC(c2cccnc2)N2CCc3ccccc3C2)cc1 (configuration not stated)	none
Cc1cc(/C=C(\C#N)C(=O)OCC(=O)NC(=O)NC(C)(C)C)c(C)n1CCC(C)C	D1 antag -51
O=C(c1cccc(OC2CCN(Cc3ccc(F)cc3Cl)CC2)c1)N1CCCC1	D1 antag -33
CCCCNC(=O)CNC(=S)N(Cc1ccccc1F)C1CCCCC1	D1 antag -36.7
COc1ccc(CCNC(=O)CCS(=O)(=O)Cc2ccccc2C)cc1OC	none
O=C(OCCN1CCCCC1)c1c[nH]c2ccccc12	none
CCOC(=O)CC(NC(=O)C(CC)c1ccccc1)c1ccccc1Cl (configuration not stated)	none
COc1ccc(/C(C)=N/NC(=O)c2ccc(CSc3nncn3C)cc2)cc1	none
